In the library only some 2.2% were active in any assay of this set; here they are far more common.
C2C12 statin: suppression of simvastatin myotoxicity. rescue of ATP level, % at 7.49 µM. AID 602340. 330,000 compounds, 0.78% hits. C2C12 myotubes + simvastatin, ATP luminescence, 48 h; scaled: DMSO 0, geranylgeraniol control 100;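 active means mean ATP rescue above about 67%, or every replicate alone reaching that limit, limit read from the data, passing the limit was not always enough; inconclusive means no clear call, values can overlap the other calls; inactive means mean under the limit and some replicate under it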;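 further: myotubes were challenged with 10 µM simvastatin during compound exposure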
miR-122 sensor: inhibitors of miR-122 in Huh7 cells | Huh7 miR-122 Renilla luciferase sensor, 48 h; neutral wells = 0, positive control = 100 | activation (reporter increase), % at 12.5 µM | 340,000 compounds, 0.3% hits;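 active means mean replicate activation score at least 90 and every replicate individually at or above 90; inconclusive means only one of the two criteria met; inactive means neither criterion met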;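 further: higher luciferase means less miR-122 activity so hits act as miR-122 inhibitors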
DENV2 CPE rescue: DENV2-induced cell death inhibition; DENV2-infected cells, cytopathic effect rescue, plate reader; CPE inhibition, % at 9.99 µM; 350,000 compounds, 1.7% hits; in the data active means CPE inhibition above about 20%, passing the limit was not always enough; inconclusive means no clear call, values can overlap the other calls; tested in BHK-21 cells
PGC1a acetyl inh: modulators of PGC1a acetylation | inhibition, % at 15.6 µM | U2OS PGC1a acetylation, AlphaScreen anti-acetyl-lysine; with virally co-expressed GCN5 acetyltransferase | AID 651687 | 350,000 compounds, 0.17% hits;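 active means every replicate shows inhibition of at least 40%; inconclusive means mean inhibition at least 40% but some replicate below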
PvdQ acylase: blocks Pseudomonas aeruginosa PvdQ acylase activity | purified PvdQ acylase, fluorescence plate reader | inhibition, % at 10 µM | 340,000 compounds, 0.063% hits | AID 488965; in the data active means inhibition above about 30%, passing the limit was not always enough; inconclusive means no clear call, values can overlap the other calls
A number is an active result; ! = not active in a repeat; [ ] = remark or other dose.

How did CCN(CC(=O)Nc1cc(Cl)ccc1-n1cncn1)Cc1nc2ccccc2c(=O)[nH]1 do in these assays?
C2C12 statin: inactive; miR-122 sensor: inactive; DENV2 CPE rescue: 31; PGC1a acetyl inh: inactive; PvdQ acylase: inactive

What do the screens show for `Cc1ccc(NC(=S)NC(=O)C2CCC2)cc1C`?
C2C12 statin: inactive; miR-122 sensor: inactive; DENV2 CPE rescue: 69; PvdQ acylase: inactive

How did C[C@H]1CCCCO[C@@H](CN(C)Cc2ccc(C(=O)O)cc2)[C@@H](C)CN([C@@H](C)CO)C(=O)c2cc(NC(=O)c3ccccc3)ccc2O1 do in these assays?
miR-122 sensor: inactive; DENV2 CPE rescue: inactive; PGC1a acetyl inh: inactive

How did C[C@@H]1CN([C@@H](C)CO)C(=O)c2cc(Br)cnc2O[C@@H]1CN(C)S(C)(=O)=O do in these assays?
C2C12 statin: inactive; miR-122 sensor: inactive; DENV2 CPE rescue: 32.3!; PGC1a acetyl inh: inactive

What do the screens show for `C[C@@H]1CCCCO[C@@H](CN(C)C(=O)Nc2ccc(C(F)(F)F)cc2)[C@@H](C)CN([C@H](C)CO)C(=O)c2cc(NS(=O)(=O)c3ccccc3)ccc2O1`?
miR-122 sensor: inactive; DENV2 CPE rescue: 21.4; PGC1a acetyl inh: inactive

Results for O=C(Nc1ncnc2sc3c(c12)CCCCC3)c1ccco1 ?
C2C12 statin: 128.2; miR-122 sensor: inactive; PGC1a acetyl inh: inactive; PvdQ acylase: inactive

What do the screens show for `CCCCCCNS(=O)(=O)c1ccc(OC)c(OC)c1`?
C2C12 statin: inactive; miR-122 sensor: 203; PGC1a acetyl inh: inactive; PvdQ acylase: inactive

How did COc1ccc(S(=O)(=O)NCCc2ccccc2)cc1OC do in these assays?
C2C12 statin: inactive; DENV2 CPE rescue: inactive; PvdQ acylase: inactive

What do the screens show for `CCC(=O)N1[C@H](CN(CC)C(C)=O)[C@@H](c2ccc(-c3cccnc3)cc2)[C@@H]1CO`?
C2C12 statin: inactive; miR-122 sensor: inactive; DENV2 CPE rescue: inactive; PGC1a acetyl inh: inactive

How did CCC(=O)N1CC2(C1)[C@@H](c1ccccc1)[C@@H](CO)N2C(=O)c1cccnc1 do in these assays?
DENV2 CPE rescue: 29.2; PGC1a acetyl inh: inactive

How did C[C@H]1CN([C@@H](C)CO)C(=O)Cc2cc(NC(=O)Nc3ccccc3)ccc2O[C@H]1CN(C)Cc1ccc(Cl)c(Cl)c1 do in these assays?
C2C12 statin: inactive; miR-122 sensor: inactive; DENV2 CPE rescue: inactive; PGC1a acetyl inh: inactive

How did C[C@@H]1CCCCO[C@H](CN(C)Cc2ccc(Cl)c(Cl)c2)[C@H](C)CN([C@@H](C)CO)C(=O)c2cc(NC(=O)Nc3ccc(C(F)(F)F)cc3)ccc2O1 do in these assays?
C2C12 statin: inactive; miR-122 sensor: inactive; DENV2 CPE rescue: inactive; PGC1a acetyl inh: inactive

What do the screens show for `CC(C)COc1cc(=O)[nH]c(SCC(C)C)n1`?
C2C12 statin: 148; miR-122 sensor: inactive; PGC1a acetyl inh: inactive; PvdQ acylase: inactive

How did Cc1noc(C)c1NC(=O)N(C)C[C@@H]1OCCCC[C@H](C)Oc2ccc(NS(=O)(=O)c3ccc(Cl)cc3)cc2C(=O)N([C@@H](C)CO)C[C@@H]1C do in these assays?
miR-122 sensor: inactive; DENV2 CPE rescue: inconclusive; PGC1a acetyl inh: inactive

Results for CC(=O)NC[C@@H]1[C@@H](c2ccc(-c3ccccc3)cc2)[C@H](CO)N1C(=O)C1CCC1 ?
C2C12 statin: inactive; miR-122 sensor: inactive; DENV2 CPE rescue: inactive; PGC1a acetyl inh: inactive

What do the screens show for `COCCNC(=O)[C@@]1(Cc2ccccc2)C=C[C@@H](C)N1C(C)=O`?
C2C12 statin: 121; miR-122 sensor: inactive; DENV2 CPE rescue: inactive; PGC1a acetyl inh: inactive; PvdQ acylase: inactive

What do the screens show for `COc1ccccc1NS(=O)(=O)c1cc(NC(=O)Nc2ccccc2)ccc1N1CCCCC1`?
miR-122 sensor: 289; PvdQ acylase: inactive

What do the screens show for `O=C(CSC(=S)N1CCOCC1)Nc1ncc2c(n1)CC(c1ccco1)CC2=O` (stereo not given)?
DENV2 CPE rescue: 30.0; PvdQ acylase: inactive

How did COc1ccc2[nH]c(C(=O)N(C)Cc3ccccc3)c(C)c2c1 do in these assays?
C2C12 statin: inactive; miR-122 sensor: inactive; DENV2 CPE rescue: inactive; PGC1a acetyl inh: inactive; PvdQ acylase: inactive

What do the screens show for `CCCN1C[C@@H](C)[C@@H](OC)CN(C)C(=O)c2cc(NC(=O)CC(F)(F)F)ccc2OC[C@@H]1C`?
DENV2 CPE rescue: 55.8; PGC1a acetyl inh: inactive

Results for O=C(C[C@H]1C=C[C@@H](NC(=O)Nc2ccc3c(c2)OCO3)[C@@H](CO)O1)NCc1ccc(F)cc1 ?
DENV2 CPE rescue: inactive; PGC1a acetyl inh: inactive

How did CCOC(=O)c1sc2nc(C3CC3)cc(-c3ccc(F)cc3)c2c1N do in these assays?
C2C12 statin: inactive; miR-122 sensor: inactive; PGC1a acetyl inh: inactive; PvdQ acylase: inactive

What do the screens show for `O=C(C[C@H]1C[C@@H]2c3cc(NC(=O)C4CCOCC4)ccc3O[C@@H]2[C@@H](CO)O1)NCc1ccc2c(c1)OCO2`?
C2C12 statin: inactive; miR-122 sensor: inactive; DENV2 CPE rescue: inactive; PGC1a acetyl inh: inactive

What do the screens show for `Cc1noc(C)c1NC(=O)N(C)C[C@@H]1OCCCC[C@@H](C)Oc2ccc(NS(C)(=O)=O)cc2C(=O)N([C@H](C)CO)C[C@@H]1C`?
miR-122 sensor: inactive; DENV2 CPE rescue: inactive; PGC1a acetyl inh: inactive

Results for CCCC12CN(C(=O)c3ccco3)CC(CCC)(CN(C(=O)c3ccco3)C1)C2=O ?
C2C12 statin: 77; miR-122 sensor: inactive; DENV2 CPE rescue: inactive; PGC1a acetyl inh: inactive; PvdQ acylase: inactive

What do the screens show for `COc1ccc(S(=O)(=O)Nc2ccc3c(c2)C(=O)N([C@H](C)CO)C[C@H](C)[C@H](CN(C)C(=O)CCCN(C)C)OCCCC[C@H](C)O3)cc1`?
C2C12 statin: inactive; miR-122 sensor: inactive; DENV2 CPE rescue: 21.6; PGC1a acetyl inh: inactive

How did C[C@H](CO)N1C[C@H](C)[C@H](CN(C)Cc2ccc(C(=O)Nc3ccccc3N)cc2)Oc2ccc(NC(=O)C3CC3)cc2CC1=O do in these assays?
C2C12 statin: inactive; miR-122 sensor: 165[16.7 µM]; DENV2 CPE rescue: inactive; PGC1a acetyl inh: inactive

What do the screens show for `CCn1c(=O)c(C(=O)NNS(=O)(=O)c2ccc(C)cc2)c(O)c2ccccc21`?
PvdQ acylase: inactive

Results for O=C(CN(Cc1ccccc1C(F)(F)F)C(=O)CNC(=O)c1ccco1)NC1CCCC1 ?
C2C12 statin: 113; miR-122 sensor: inactive; PGC1a acetyl inh: inactive; PvdQ acylase: inactive

Results for Cc1ccc(S(=O)(=O)N[C@H]2CC[C@H](CCNC(=O)C3CCCCC3)O[C@H]2CO)cc1 ?
C2C12 statin: inactive; miR-122 sensor: inactive; DENV2 CPE rescue: inactive; PGC1a acetyl inh: inactive

What do the screens show for `C[C@H](CO)N1C[C@H](C)[C@@H](CN(C)C)Oc2ccc(NC(=O)Nc3ccc(F)cc3)cc2C1=O`?
C2C12 statin: inactive; miR-122 sensor: inactive; DENV2 CPE rescue: 75; PGC1a acetyl inh: inactive

What do the screens show for `C[C@H](NC(=O)C[C@@H]1CC[C@@H]2[C@H](COC[C@@H](O)CN2C(=O)Nc2ccccc2)O1)c1ccccc1`?
C2C12 statin: inactive; miR-122 sensor: inactive; DENV2 CPE rescue: inactive; PGC1a acetyl inh: inactive

How did N#Cc1nc(COc2ccc(-c3ccccc3)cc2)oc1NCCCN1CCOCC1 do in these assays?
C2C12 statin: inactive; miR-122 sensor: inactive; PGC1a acetyl inh: inactive; PvdQ acylase: inactive

What do the screens show for `COc1ccc(S(=O)(=O)N(C)C[C@H]2OCCCC[C@H](C)Oc3ccc(NC(=O)c4ccncc4)cc3C(=O)N([C@@H](C)CO)C[C@H]2C)cc1`?
miR-122 sensor: inactive; DENV2 CPE rescue: inconclusive; PGC1a acetyl inh: inactive
